Source: ChEMBL document CHEMBL1201862, “PubChem BioAssay data set” (2004)
About 2,500 (4.4%) of roughly 57,000 sequences were called active. No stated cut-off is given here; in the data, active = GI50 up to about 1.1 µM and inactive = higher. Not all results are given here. Entries with a potency or affinity are not part of this list.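 Tested at 5 concentrations; 48 h exposure; 96-well plates; endpoints linearly interpolated, else capped at highest concentration. GI50 marks 50% less growth.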

system: UACC-257; experiment: NCI tumour cell line growth inhibition, 48 h

Substance	GI50 [µM]
[Bis(aminomethyl)dimethylsilane]dichloroplatinum (II), CHEMBL2146201	45.7
[Bis(aminomethyl)ethylmethylsilane]tetrachloroplatinum(IV), CHEMBL2146192	3.3
[Bis(aminomethyl)tetramethylenesilane]dichloropaltinum(II), CHEMBL2146205	59.7
[Bis(aminomethyl)dimethylsilane]tetrachloroplatinum(IV), CHEMBL2146190	15.1
CISPLATIN, CHEMBL11359	4.09
[Bis(aminomethyl)pentamethylenesilane]dichloropaltinum(II), CHEMBL2146202	6.81
cis-Bis[[(trimethylsilyl)methyl]amino]tetrachloroplatinum(IV), CHEMBL2146191	5.31
[Bis(aminomethyl)pentamethylenesilane]tetrachloropaltinum(IV), CHEMBL2146204	7.19
mu-(1,7-nanodiamine-N,N')bis-(cis-aminedichloroplatimum (II)), CHEMBL2146215	20.1
[Bis(aminomethyl)diethylsilane]tetrachloroplatinum(IV), CHEMBL2146203	4.79
[Bis(aminomethyl)tetramethylenesilane]tetrachloropaltinum(IV), CHEMBL2146189	16.4
